Inconclusive results are not listed. The source made the active and inactive calls. The call rests on the fitted dose curve; in most records, active means well fitted curve in the direction sought with a large enough effect; inconclusive means small, poorly fitted or top-dose-only effect, or another doubt; inactive means no such curve, though single readings can be large; an effect the other way counts as inactive or inconclusive.
Experiments:
[1] = Cellular Toxicity (caspase-3) Mesangial (AID 660); conditions: mesangial cells, normalized: DMSO 0%, 100 µM tamoxifen 100%; at 91.7 µM (top of the series);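 further: combined caspase 3 and 7 activity read by Caspase-Glo luminescence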
Procedure, shortened: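 Mesangial cells, 1000/well, 5 h settle at 37 °C; compound 16 h, 37 °C; Caspase-Glo 3/7 reagent 20 min RT; luminescence. Norm.: DMSO = 0%, tamoxifen 100 uM = 100%. AC50, Hill fit.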

[2] = Cellular Toxicity (caspase-3) SK-N-SH (AID 661); conditions: SK-N-SH caspase-3 activation, qHTS, DMSO as zero, staurosporine as full; series mostly up to 91.7 µM
Procedure, shortened: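 Human neuroblastoma SK-N-SH, 1500 cells/well, 5 hr pre-incubation, then compound 16 hr, 37 °C. Caspase-Glo 3/7 reagent, 1 hr RT, luminescence. Norm. to DMSO/10 uM staurosporine; Hill-fit AC50.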

[3] = Cellular Toxicity (caspase-3) H-4-II-E (AID 663); conditions: H-4-II-E rat hepatoma, scaled: DMSO 0%, 100 µM tamoxifen 100%; at 92.2 µM (top of the series);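 further: cells exposed to compound for 16 hr before readout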
Procedure, shortened: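 Rat hepatoma H-4-II-E cells (1500/well) plated 5 hr, then exposed to compound titrations for 16 hr at 37 °C. Caspase-Glo 3/7 luminescence read after 20 min at RT; data normalized to DMSO and 100 uM tamoxifen, AC50 from Hill fits.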

[4] = Cellular Toxicity (caspase-3) Hek293 (AID 664); conditions: HEK293 caspase-3 activation, DMSO = 0%, 100 µM tamoxifen = 100%; at 92.2 µM (top of the series);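 further: cells exposed to compound for 16 h at 37 °C before readout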
Procedure, shortened: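 Cells plated, 5 hr at 37 °C; compounds added; 16 hr at 37 °C; Caspase-Glo 3/7 reagent, 20 min RT; luminescence read. Activation expressed relative to DMSO and 100 uM tamoxifen, AC50 by Hill model.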

[5] = Cellular Toxicity (caspase-3) N2a (AID 665); conditions: N2a cells, luminescence, normalized: DMSO 0%, 10 µM staurosporine 100%; series mostly up to 92.2 µM;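 further: compound exposure lasted 16 h at 37 °C before readout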
Procedure, shortened: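 N2a cells, 1500/well, 5 h settle at 37 °C; cpd 16 h, 37 °C; Caspase-Glo 3/7, 1 h RT; luminescence. Norm: DMSO = 0, 10 uM staurosporine = 100%. AC50, Hill fit.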

[6] = Cellular Toxicity (caspase-3) NIH 3T3 (AID 666); conditions: NIH 3T3 caspase-3 activation, apoptosis/toxicity, 0% DMSO, 100% is 100 µM tamoxifen; series mostly up to 92.2 µM;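 further: caspase signal read after 16 h compound exposure; 0% = DMSO basal and 100% = 100 µM tamoxifen stimulation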
Procedure, shortened: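 Luminescence from aminoluciferin released by caspase-3/7 cleavage of a peptide substrate served as read-out. Mouse fibroblast NIH 3T3 cells were exposed to compounds over a concentration range for 16 hours, and AC50 values came from standard Hill modelling.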

[7] = Cellular Toxicity (caspase-3) Renal Proximal Tubule (AID 667); conditions: renal proximal tubule cells, primary cells freshly taken from rat; Potency: caspase-3 activation; series mostly up to 91.7 µM;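 further: cells exposed to compound for 16 hours at 37 °C before detection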
Procedure, shortened: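 In qHTS format, rat primary proximal tubule cells seeded at 1000 per well are exposed to compounds for 16 hours at 37 °C. An increase in Caspase-Glo 3/7 luminescence indicates caspase activation.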

[8] = biological target: Cytochrome P450 3A4 (Homo sapiens) (UniProt P08684); experiment: qHTS Assay for Inhibitors and Substrates of Cytochrome P450 3A4 (AID 884); conditions: recombinant CYP3A4, Luciferin-PPXE luminescence; series mostly up to 57.1 µM; further: on the % scale 0 is the no-effect control and ±100 the full control effect; nearly all actives have a fitted effect of over 50% in size
Sequence of Cytochrome P450 3A4 (Homo sapiens) (P08684 whole entry, looked up): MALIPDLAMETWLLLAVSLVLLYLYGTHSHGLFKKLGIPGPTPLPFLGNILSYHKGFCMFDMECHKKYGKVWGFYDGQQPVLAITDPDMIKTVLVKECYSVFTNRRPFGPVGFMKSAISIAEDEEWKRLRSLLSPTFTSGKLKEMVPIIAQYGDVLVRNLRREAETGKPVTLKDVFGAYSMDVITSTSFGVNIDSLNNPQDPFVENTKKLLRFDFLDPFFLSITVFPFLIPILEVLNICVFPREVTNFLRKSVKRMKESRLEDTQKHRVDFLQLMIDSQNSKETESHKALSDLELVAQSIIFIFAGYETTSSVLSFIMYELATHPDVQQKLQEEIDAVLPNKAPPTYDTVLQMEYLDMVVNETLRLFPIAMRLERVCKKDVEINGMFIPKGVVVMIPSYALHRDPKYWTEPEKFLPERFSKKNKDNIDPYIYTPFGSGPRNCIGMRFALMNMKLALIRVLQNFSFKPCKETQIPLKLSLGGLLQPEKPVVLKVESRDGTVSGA
Procedure, shortened: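 20 nM human CYP3A4 with 25 uM Luciferin-PPXE (at KM) in 200 mM KPO4, preincubated 10 min with compound; NADPH regeneration started a 60 min RT reaction. Luciferin detected by luminescence, normalized to 57 uM ketoconazole as full inhibition.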

[9] = Cell Viability - LYMP2-001 (AID 921); conditions: LYMP2-001 lymphoblastoid cell viability; series mostly up to 92.2 µM;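 further: cells exposed to compound for 24 h at 37 °C; 0% = DMSO only and full inhibition = tetraoctylammonium bromide control wells; nearly all actives have a fitted effect of over 70% in size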
Procedure, shortened: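 qHTS, 1536-well; lymphoblastoid cells, 24 hr compound, 37 C; ATP by CellTiter-Glo, 30 min RT; luminescence; Hill-fit AC50.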

[10] = MultiTox-Fluor Cytotoxicity Assay - LYMP1-001 - Dead Cells (AID 946); conditions: LYMP1-001 lymphoblastoid cells, dead-cell protease fluorescence; series mostly up to 92.2 µM
Procedure, shortened: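 LYMP1-001 lymphoblastoid cells (2500/well) treated 16 h at 37 C. Dead-cell protease cleavage of bis-AAF-R110 read at Ex/Em 485/520. Normalized to DMSO and 15 uM tetraoctylammonium bromide; AC50 from Hill fits.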

[11] = Cell Viability - LYMP1-002 - Assay at 16 hr (AID 948); conditions: LYMP1-002 lymphoblastoid cell viability; series mostly up to 92.2 µM;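 further: 0% = DMSO alone and full effect = 92 µM tetraoctylammonium bromide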
Procedure, shortened: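 Acute cytotoxicity is scored as a concentration-dependent fall in intracellular ATP in a human lymphoblastoid line (LYMP1-002) after 16 hr compound exposure at 37 C, measured by luciferase luminescence.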

[12] = MultiTox-Fluor Cytotoxicity Assay - LYMP1-002 - Live Cells (AID 955); conditions: LYMP1-002 lymphoblastoid live-cell protease fluorescence viability; series mostly up to 46.1 µM; further: on the % scale 0 is the no-effect control and ±100 the full control effect
Procedure, shortened: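 Read-out is live-cell protease activity (cell-permeant GF-AFC substrate, fluorescence Ex/Em=405/510), where a decrease indicates acute toxicity. Human lymphoblastoid cells were treated 16 hours at 37 C in a concentration series, and AC50 values came from standard Hill modelling.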

[13] = MultiTox-Fluor Cytotoxicity Assay - LYMP1-002 - Dead Cells (AID 960); conditions: LYMP1-002 lymphoblastoid cells, dead-cell protease fluorescence; series mostly up to 46.1 µM; further: nearly all actives have a fitted effect of over 60% in size
Procedure, shortened: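 LYMP1-002 cells 2500/well; 5 hr 37 C pre-incubation; compound 16 hr 37 C; MultiTox-Fluor reagent 60 min RT; dead-cell fluor Ex/Em 485/520. Norm. to DMSO (0%) vs 15 uM tetraoctylammonium bromide (100%); Hill AC50.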

[14] = MultiTox-Fluor Cytotoxicity Assay - LYMP1-003 - Dead Cells (AID 961); conditions: LYMP1-003 lymphoblastoid cells, dead-cell protease fluorescence; series mostly up to 92.2 µM; further: nearly all actives have a fitted effect of over 70% in size
Procedure, shortened: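 LYMP1-003 human lymphoblastoid cells (2500/well) exposed to compound 16 h at 37 C in complete medium; dead-cell protease read with bis-AAF-R110 fluorescence (Ex/Em 485/520) after 60 min at room temperature. Normalized to DMSO and 15 uM tetraoctylammonium bromide; AC50 from Hill fit.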

[15] = MultiTox-Fluor Cytotoxicity Assay - LYMP1-003 - Live Cells (AID 962); conditions: LYMP1-003 lymphoblastoid cells, MultiTox-Fluor live-cell protease fluorescence; series mostly up to 92.2 µM;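 further: 0% = DMSO only and full loss = 92 µM tetraoctylammonium bromide; cytotoxic hits lower the live-cell protease signal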
Procedure, shortened: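 qHTS, 1536-well; 2500 cells/well LYMP1-003; 5 hr 37 C settle; cpd 16 hr 37 C; MultiTox-Fluor reagent 60 min RT; live-cell protease fluor. 405/510; Hill-fit AC50; tetraoctylammonium bromide pos. ctrl.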

[16] = Cell Viability - LYMP1-003 - Assay at 24 hr (AID 963); conditions: LYMP1-003 lymphoblastoid cell viability; series mostly up to 92.2 µM;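 further: plate controls were DMSO only for no effect and tetraoctylammonium bromide positive control for full effect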
Procedure, shortened: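 Cells seeded at 2500/well, 5 hr at 37 C; compounds added; 24 hr at 37 C; CellTiter-Glo added, 30 min room temperature; luminescence read. Decrease in ATP taken as cytotoxicity, AC50 from Hill modelling.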

[17] = Cell Viability - LYMP1-003 - Assay at 40 hr (AID 964); conditions: LYMP1-003 lymphoblastoid viability; series mostly up to 92.2 µM; further: on the % scale 0 is the no-effect control and ±100 the full control effect; nearly all actives have a fitted effect of over 60% in size
Procedure, shortened: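 Cells were seeded at 2500 per well and incubated 5 hr at 37 C. Compounds were added across a concentration series and left 40 hr at 37 C. CellTiter-Glo was added for 30 min at room temperature before luminescence reading.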

[18] = Cell Viability - LYMP2-003 (AID 965); conditions: LYMP2-003 lymphoblastoid cell viability; series mostly up to 92.2 µM;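 further: cells exposed to compounds for 24 h before reading; 0% = DMSO only and full effect = 92 µM tetraoctylammonium bromide; nearly all actives have a fitted effect of over 50% in size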
Procedure, shortened: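 Acute cytotoxicity is scored as a concentration-dependent drop in intracellular ATP, measured by luciferase luminescence in human lymphoblastoid cells treated for 24 hours at 37 C. AC50 values derive from Hill-equation modelling.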

[19] = MultiTox-Fluor Cytotoxicity Assay - LYMP1-001 - Live Cells (AID 947); conditions: LYMP1-001 lymphoblastoid cells, live-cell protease fluorescence viability; series mostly up to 92.2 µM;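 further: 0% = DMSO only and full inhibition = tetraoctylammonium bromide control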

CCC(C)(C)C
inactive: caspase-3 activation [1] 0.949% | outcome [2] | caspase-3 activation [3] -0.587% | caspase-3 activation [4] -1.96% | outcome [5] | outcome [6] | Potency [7] | Potency [8] | Potency [9] | outcome [10] | outcome [11] | outcome [12] | outcome [13] | Potency [14] | Potency [15] | Potency [16] | Potency [17] | Potency [18]

CCN(C(=O)N(CC)c1ccccc1)c1ccccc1
inactive: caspase-3 activation [1] 0.257% | outcome [2] | caspase-3 activation [3] 2.86% | caspase-3 activation [4] 0.606% | outcome [5] | outcome [6] | Potency [7] | Potency [8] | Potency [9] | outcome [10] | outcome [11] | outcome [12] | outcome [13] | Potency [14] | Potency [15] | Potency [16] | Potency [17] | Potency [18]

Cc1ccc(C)c([N+](=O)[O-])c1
inactive: caspase-3 activation [1] 0.386% | outcome [2] | caspase-3 activation [3] -0.213% | caspase-3 activation [4] 0.434% | outcome [5] | outcome [6] | Potency [7] | Potency [8] | Potency [9] | outcome [10] | outcome [11] | outcome [12] | outcome [13] | Potency [14] | Potency [15] | Potency [17] | Potency [18]

CCCCCCCN
inactive: caspase-3 activation [1] 1.08% | outcome [2] | caspase-3 activation [3] 2.21% | caspase-3 activation [4] -0.824% | outcome [5] | outcome [6] | Potency [7] | Potency [8] | Potency [9] | outcome [10] | outcome [11] | outcome [12] | Potency [14] | Potency [15] | Potency [16] | Potency [17] | Potency [18]

COC(=O)CCC(=O)OC
inactive: caspase-3 activation [1] -0.284% | outcome [2] | caspase-3 activation [3] 0.845% | caspase-3 activation [4] -0.32% | outcome [5] | outcome [6] | Potency [7] | Potency [8] | Potency [9] | outcome [10] | outcome [11] | outcome [12] | outcome [13] | Potency [14] | Potency [15] | Potency [16] | Potency [17] | Potency [18]

C=Cc1ccccn1
inactive: caspase-3 activation [1] 2.96% | outcome [2] | caspase-3 activation [3] 1.92% | caspase-3 activation [4] 3.43% | outcome [5] | outcome [6] | Potency [7] | Potency [8] | Potency [9] | outcome [10] | outcome [11] | outcome [12] | outcome [13] | Potency [14] | Potency [15] | Potency [16] | Potency [17] | Potency [18]

C1CCCC1
inactive: caspase-3 activation [1] -0.162% | outcome [2] | caspase-3 activation [3] -0.556% | caspase-3 activation [4] 0.0682% | outcome [5] | outcome [6] | Potency [7] | Potency [8] | Potency [9] | outcome [10] | outcome [11] | outcome [12] | outcome [13] | Potency [14] | Potency [15] | Potency [16] | Potency [18]

COC(=O)CC#N
inactive: caspase-3 activation [1] 0.486% | outcome [2] | caspase-3 activation [3] 1.64% | caspase-3 activation [4] 0.82% | outcome [5] | outcome [6] | Potency [7] | Potency [8] | Potency [9] | outcome [10] | outcome [11] | outcome [12] | outcome [13] | Potency [14] | Potency [15] | Potency [17]

O=C(O)c1ccc(CO)o1
inactive: caspase-3 activation [1] -0.701% | outcome [2] | caspase-3 activation [3] 0.706% | caspase-3 activation [4] -0.635% | outcome [5] | outcome [6] | Potency [7] | Potency [8] | outcome [10] | outcome [19] | outcome [11] | outcome [12] | outcome [13] | Potency [14] | Potency [15] | Potency [17] | Potency [18]

C=C(C)C(=O)OC
inactive: caspase-3 activation [1] 0.161% | outcome [2] | caspase-3 activation [3] 1.27% | caspase-3 activation [4] 1.97% | outcome [5] | outcome [6] | Potency [7] | Potency [8] | Potency [9] | outcome [10] | outcome [11] | outcome [12] | outcome [13] | Potency [14] | Potency [15] | Potency [16] | Potency [17] | Potency [18]

C=CCCCCCC
inactive: caspase-3 activation [1] 0.339% | outcome [2] | caspase-3 activation [3] 1.37% | caspase-3 activation [4] -0.874% | outcome [5] | outcome [6] | Potency [7] | Potency [8] | Potency [9] | outcome [10] | outcome [11] | outcome [12] | outcome [13] | Potency [14] | Potency [15] | Potency [16] | Potency [17] | Potency [18]

CC(C)C=O
inactive: caspase-3 activation [1] 1.06% | outcome [2] | caspase-3 activation [3] 0.472% | caspase-3 activation [4] -1.91% | outcome [5] | outcome [6] | Potency [7] | Potency [8] | Potency [9] | outcome [10] | outcome [11] | outcome [12] | outcome [13] | Potency [15] | Potency [16] | Potency [17]

CN(C)CCCNCCCN
inactive: caspase-3 activation [1] -0.219% | outcome [2] | caspase-3 activation [3] -0.0657% | caspase-3 activation [4] 0.619% | outcome [5] | outcome [6] | Potency [7] | Potency [8] | outcome [10] | outcome [19] | outcome [11] | outcome [12] | outcome [13] | Potency [14] | Potency [15] | Potency [16] | Potency [17] | Potency [18]

O=Cc1ccccc1Cl
inactive: caspase-3 activation [1] -0.514% | outcome [2] | caspase-3 activation [3] 2.39% | caspase-3 activation [4] 2.31% | outcome [5] | outcome [6] | Potency [7] | Potency [8] | outcome [10] | outcome [19] | outcome [11] | outcome [12] | outcome [13] | Potency [14] | Potency [15] | Potency [16] | Potency [17] | Potency [18]

— PubChem BioAssay (NCATS)
